The values below come from PubChem BioAssay.

The experiment in a line: resazurin metabolic signal in HepG2 cells – cell-based, resazurin fluorescence, 24 h, PK04 Diversity Set, profiling panel (AID 1172). Note: test concentration not given here. Conditions: HepG2 viability, higher = more signal.
Consider `COC(=O)[C@H](C)NC(=O)CCC1CC(OC(=O)NCc2cccc3ccccc23)CC2(CCCC(COC(=O)NCCOc3ccccc3)O2)O1` (stereo partly specified), for which the z-score stood at 0.311.

`C[C@@H]1CC[C@@H](C(=O)O)N[C@H]1c1cccc(N2CCOCC2)c1` returned a z-score of 0.764.

On to `COC(=O)[C@@H]1CC[C@H](C)[C@@H](c2ccc(Br)cc2)N1C[C@H](O)CN=[N+]=[N-]`, for which the z-score is -0.413.

Take `CCOC(=O)[C@H](Cc1ccccc1)NC(=O)CCC1CC(OC(=O)NCCc2ccc(F)cc2)CC2(CCCC(COC(=O)NCc3cccc(C(F)(F)F)c3)O2)O1` (stereo partly specified): the z-score worked out at 0.134.

The compound `COc1cccc([C@H]2Oc3ccc(OC)cc3C(=NOCC[C@@H]3C=C[C@H](OC(C)=O)[C@@H](COC(C)=O)O3)[C@@H]2O)c1` gave a z-score of -0.76.

Compound `CC(=O)OC[C@H]1O[C@H](CC=NO[C@@H](C)c2cc(-c3c(C)cc(C)cc3C)no2)C=C[C@@H]1OC(C)=O` showed a z-score of -0.583.

Take `CCOC(=O)NN=C1C[C@@H](O)[C@@H](O)[C@@H]2[C@@H]3C(=O)N(c4ccc(F)cc4F)C(=O)[C@@H]3CC[C@H]12`: the z-score was found to be 0.99.

`O=C1[C@H]2[C@H]3[C@H](O)[C@H](O)CC(=NO[C@@H]4O[C@H](CO)[C@@H](O)[C@H](O)[C@H]4O)[C@H]3CC[C@H]2C(=O)N1C[C@@H]1CCCO1` gave a z-score of 0.724.

The compound `CCOC(=O)[C@H](Cc1ccccc1)NC(=O)CCC1CC(OC(=O)NCCc2ccc(F)cc2)CC2(CCCC(COC(=O)NCCC(C)C)O2)O1` (stereo partly specified) displayed a z-score of 0.456.

In the case of `CO[C@H]1COC(=O)[C@H](C)COC(=O)[C@@H](OCc2ccccc2)C=C[C@@H]1C`, the z-score came out at 0.176.

Consider `O=C1[C@H]2[C@H]3[C@H](O)[C@H](O)CC(=NOC[C@@H](O)COCc4ccco4)[C@@H]3CC[C@H]2C(=O)N1Cc1ccccc1`, for which the z-score is 0.379.
